Our source for the Potency, activity change, negative = cytotoxicity and outcome values is PubChem BioAssay (NCATS).

Inconclusive results are not listed. A number with no mark means an inactive call. The source made the active and inactive calls. Calls follow the shape of the dose curve; as a rule, active = well fitted curve in the direction sought with a large enough effect; inconclusive = small, poorly fitted or top-dose-only effect, or another doubt; inactive = no such curve, though single readings can be large; an effect the other way counts as inactive or inconclusive. Where a SMILES comes first, the peptide text is derived from it.

Experiment [1] is described as follows: P-glycoprotein substrates identified in KB-8-5-11 adenocarcinoma cell line, qHTS therapeutic library screen (AID 1346987). Also: nearly all actives have a fitted effect of over 65% in size. As to activity change, negative = cytotoxicity: series mostly up to about 44 µM. Put shortly:
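KB-8-5-11, a colchicine-selected P-gp-overexpressing KB-3-1 subline, was grown without colchicine for the assay. Cells were seeded at 500 cells/well, dosed in concentration-response and incubated 72 h at 37 degree C, 5% CO2. Viability was read by CellTiter-Glo luminescence.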
A general note: In qHTS, concentration-response curves come from the screen itself.

In experiment [2] the test system is Zika virus NS2B-NS3 protease (unlinked complex). Put plainly: Primary screen GU Rhodamine qHTS for Zika virus inhibitors: Unlinked NS2B-NS3 protease assay (AID 1347159). Also: nearly all actives have a fitted effect of over 60% in size. Also: potency is read from the fitted curve at half-maximal effect. In a few lines: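 Noncovalent NS2B hydrophilic domain–NS3 protease domain complex (25 nM) preincubated 15 min at room temperature with compounds (up to 114 microM) in 10 mM Tris-HCl pH 8.0, 0.01% Tween 20; 1.5 microM Rhodamine110 substrate added, fluorescence change over 15 min fitted to Hill equation.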

Experiment [3] relates to Zika virus NS2B-NS3 protease (linked construct). Put plainly: Primary screen NINDS Rhodamine qHTS for Zika virus inhibitors (AID 1347160). Also: nearly all actives have a fitted effect of over 55% in size. In a few lines:
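Purified linked NS2B-NS3 protease (NS2B hydrophilic domain joined to NS3 protease by flexible linker), 25 nM in 10 mM Tris-HCl pH 8.0, 0.01% Tween 20. Compounds titrated, 15 min preincubation at room temperature; 1.5 microM Rhodamine110 substrate, FITC fluorescence change over 15 min.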
% is scaled to controls: 0 for no effect and ±100 for the full control effect.

For `COC1OC(OC)C(O)(CCC2(C)C(C)CCC3(C)C2CC(O)C(O)C32CO2)C1O` (stereo unspecified), the Potency result in experiment [1], in experiment [2] and in experiment [3] was “inactive” throughout.
In the case of `COC(=O)C1=COC(OC2OC(CO)C(O)C(O)C2O)C2C(C)C(OC(=O)/C=C/c3ccc(O)cc3)C(O)C12` (stereo unspecified), the Potency result in experiment [1] and in experiment [3] was “inactive” in each case. For the same compound, the Potency in experiment [2] was 28.2 µM (active).
As to `COc1c(C)c(OCC(O)C(C)(C)O)cc2c1CNC2=O` (stereo unspecified), the Potency result in experiment [1], in experiment [2] and in experiment [3] was “inactive” in each case.
Take `Oc1ccc(CC2NCCc3cc(O)c(O)cc32)cc1` (stereo unspecified): the Potency entry in experiment [1], in experiment [2] and in experiment [3] was “inactive” throughout.
As for `CCN=C1N[C@@H]2[C@@H](O)[C@H](O)[C@@H](CO)O[C@@H]2S1`, the Potency entry in experiment [1], in experiment [2] and in experiment [3] was “inactive” in each case.
Regarding `COc1cc(-c2ccc(O)cc2)c(OC)c(O)c1C1=CC(=O)OC1CC(=O)O` (stereo unspecified), the Potency result in experiment [1], in experiment [2] and in experiment [3] was “inactive” throughout.
On to `C=C[C@H]1[C@H](O[C@@H]2O[C@H](CO)[C@@H](O)[C@H](OC(=O)/C=C/c3ccc(O)c(OC)c3)[C@H]2O)OC=C2C(=O)OCC[C@]21O`, for which the Potency result in experiment [1], in experiment [2] and in experiment [3] was “inactive” in each case.
For the compound `O=C(Nc1cc(-c2ccccc2)nn1-c1ccccc1)c1ccc([N+](=O)[O-])cc1`, the Potency entry in experiment [1], in experiment [2] and in experiment [3] was “inactive” throughout.
With `NC(=O)C(O[C@@H]1O[C@H](CO[C@@H]2O[C@H](CO)[C@@H](O)[C@H](O)[C@H]2O)[C@@H](O)[C@H](O)[C@H]1O)c1ccccc1` (stereo partly specified), the Potency result in experiment [1], in experiment [2] and in experiment [3] was “inactive” throughout.
As to `C[C@@H]1C(=O)O[C@H]2[C@H]1CC[C@@]1(C)C(=O)C=C[C@@](C)(O)[C@H]21`, the Potency entry in experiment [1], in experiment [2] and in experiment [3] was “inactive” each time.
Consider `N[C@@H](CC(=O)Nc1ccc(Oc2cc(F)c(F)cc2Br)cc1)C(=O)O`, for which the Potency entry in experiment [1] and in experiment [3] was “inactive” in each case. Besides, the Potency in experiment [2] is 70.8 µM (active).
For the compound `OC[C@H]1O[C@@H](Oc2cc(O)cc(-c3cc4ccc(O[C@@H]5O[C@H](CO)[C@@H](O)[C@H](O)[C@H]5O)cc4o3)c2)[C@H](O)[C@@H](O)[C@@H]1O`, the Potency entry in experiment [1], in experiment [2] and in experiment [3] was “inactive” throughout.
Turning to `C[C@@H]1CC[C@]2(C(=O)O[C@@H]3O[C@H](CO[C@@H]4O[C@H](CO)[C@@H](O[C@@H]5O[C@@H](C)[C@H](O)[C@@H](O)[C@H]5O)[C@H](O)[C@H]4O)[C@@H](O)[C@H](O)[C@H]3O)CC[C@]3(C)C(=CCC4[C@@]5(C)C[C@@H](O)[C@H](O)[C@@](C)(CO)C5CC[C@]43C)C2[C@H]1C` (stereo partly specified), the activity change, negative = cytotoxicity in experiment [1] is 2.95% [at 9.29 µM]. Moreover, the Potency entry in experiment [2] and in experiment [3] was “inactive” each time.
Regarding `COC(=O)C(CC1(O)c2ccccc2N2C(=O)C(C)(C)N(O)C21)n1cnc2ccccc2c1=O` (stereo unspecified), the Potency entry in experiment [1], in experiment [2] and in experiment [3] was “inactive” in each case.
In the case of `CC1(C)CC[C@]2(C(=O)O)CC[C@]3(C)C(=CCC4[C@@]5(C)C(=O)C[C@H](O)[C@@](C)(CO)C5CC[C@]43C)[C@@H]2C1` (stereo partly specified), the Potency entry in experiment [1], in experiment [2] and in experiment [3] was “inactive” in each case.
As to `CC1(C)CC[C@]2(C(=O)O)CC[C@]3(C)C(=CCC4[C@@]5(C)C[C@H](O)[C@H](O[C@@H]6O[C@H](CO)[C@@H](O)[C@H](O)[C@H]6O)[C@@](C)(CO)C5[C@H](O)C[C@]43C)[C@@H]2C1` (stereo partly specified), the Potency result in experiment [1], in experiment [2] and in experiment [3] was “inactive” each time.
On to `C=C1CC[C@]2(C(=O)O[C@@H]3O[C@H](CO)[C@@H](O)[C@H](O)[C@H]3O)CC[C@]3(C)C(=CCC4[C@@]5(C)C[C@H](O)[C@@H](O[C@@H]6O[C@H](C(=O)O)[C@@H](O)[C@H](O)[C@H]6O)[C@](C)(C=O)C5CC[C@]43C)C2C1` (stereo partly specified), for which the outcome in experiment [1] is “inactive [at 9.29 µM]”. Also, the Potency result in experiment [2] and in experiment [3] was “inactive” each time.
Regarding `COc1cc(C(CO)C(OC2OC(CO)C(O)C(O)C2O)c2ccc(O)c(OC)c2)ccc1O` (stereo unspecified), the Potency entry in experiment [1], in experiment [2] and in experiment [3] was “inactive” in each case.
For `CCOC(=O)c1ccc(NC2CCCCC2)c(N)c1`, the Potency entry in experiment [1], in experiment [2] and in experiment [3] was “inactive” in each case.
Take `C=C(C(=O)OC)[C@]12O[C@@](C)(CC[C@@]3(O)/C(=C\C)C(=O)O[C@]3(C)C[C@@H]1OC(=O)C(CO)CN1CCCC1C(=O)O)CC2=O` (stereo partly specified): the Potency entry in experiment [1], in experiment [2] and in experiment [3] was “inactive” in each case.
For `CCCN1CCC[C@@H](c2cccc(S(C)(=O)=O)c2)C1`, the Potency result in experiment [1], in experiment [2] and in experiment [3] was “inactive” in each case.
For the compound `CC1=C2CC(=O)C(C)CC/C=C(\C)CC2(O)OC1=O` (stereo unspecified), the Potency entry in experiment [1], in experiment [2] and in experiment [3] was “inactive” in each case.
Take `C=C1CC2C(C)(CCC(=O)O)C(C(C)(C)O)CCC2(C)C2(C(=O)OC)C(=O)C(C)(O)C(=O)C12C` (stereo unspecified): the Potency result in experiment [1], in experiment [2] and in experiment [3] was “inactive” throughout.
`CC[C@H]1OC(=O)[C@H](C)[C@@H](O[C@H]2C[C@@](C)(OC)[C@@H](O)[C@H](C)O2)C(C)[C@@H](O[C@@H]2O[C@H](C)C[C@H](N(C)C)[C@H]2O)[C@](C)(O)C[C@@H](C)CN(C)[C@H](C)[C@@H](O)[C@]1(C)O` (stereo partly specified): the Potency result in experiment [1], in experiment [2] and in experiment [3] was “inactive” each time.
In the case of `C=C(C)C1CCC2(C(=O)OC3OC(COC4OC(CO)C(O)C(O)C4O)C(OC4OC(C)C(O)C(O)C4O)C(O)C3O)CCC3(C(=O)O)C(CCC4C5(C)CCC(=O)C(C)(C)C5CCC43C)C12` (stereo unspecified), in experiment [1], the outcome was “inactive [at 9.29 µM]”. Further, the Potency result in experiment [2] and in experiment [3] was “inactive” in each case.
`CC(=O)NC(Cc1ccccc1)C(=O)NC(C(=O)O)C(C)C` (stereo not drawn) (Ac-Phe-Val-OH; configuration not given here): the Potency result in experiment [1], in experiment [2] and in experiment [3] was “inactive” in each case.
For `C=C[C@H]1[C@H](O[C@@H]2O[C@H](CO)[C@@H](O)[C@H](O)[C@H]2O)OC=C(C(=O)OC)[C@H]1CCO`, the Potency entry in experiment [1], in experiment [2] and in experiment [3] was “inactive” each time.
